Data: PubChem BioAssay (Tox21)
Several values for one entry are separate records, joined by “and”; a condition that tells them apart may be missing. Identical values can stand only once. Records with an inconclusive call do not appear. Activity calls are given as the source filed them. Unless noted, the call rests on the fitted dose curve; in most records, active means well fitted curve in the direction sought with a large enough effect in the repeat runs; inconclusive means weak or mixed curves; inactive means no such curve, though single readings can be large; an effect the other way counts as inactive or inconclusive.

Legend:
[1] = qHTS assay to identify small molecule agonists of the peroxisome proliferator-activated receptor delta (PPARd) signaling pathway - cell viability counter screen (AID 743211); further: nearly all actives have a fitted effect of over 55% in size; further: potency means the concentration at half of the fitted maximal effect
Method in brief: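 qHTS cell viability: PPARd-bla HEK293H; 17 h cpd, 37C; CellTiter-Glo, luminescence at 30 min RT.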

[2] = qHTS assay to identify small molecule antagonists of the peroxisome proliferator-activated receptor delta (PPARd) signaling pathway - cell viability counter screen (AID 743213); further: nearly all actives have a fitted effect of over 50% in size; further: potency means the concentration at half of the fitted maximal effect
Method in brief: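 In this counter screen, HEK293H cells carrying a UAS-beta-lactamase reporter are co-treated with test compounds and 300 nM L165041 (final) for 17 h at 37 C; cell viability is quantified by CellTiter-Glo luminescence.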

[3] = qHTS assay to identify small molecule agonists of the farnesoid-X-receptor (FXR) signaling pathway - cell viability counter screen (AID 743218); further: nearly all actives have a fitted effect of over 45% in size; further: potency means the concentration at half of the fitted maximal effect
Method in brief: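 Cytotoxicity counter-screen run in parallel, same wells: FXR-UAS-bla HEK 293T cells dosed 16 h at 37 C, viability read by CellTiter-Glo luminescence after 30 min at room temperature.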

[4] = target: Bile acid receptor (Homo sapiens) (UniProt Q96RI1); experiment: qHTS assay to identify small molecule agonists of the farnesoid-X-receptor (FXR) signaling pathway (AID 743220; active means well fitted activation curve with a large enough effect in the signal ratio in the repeat runs, not every such curve was filed as active; the % refers to the signal ratio)
Method in brief: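 Beta-lactamase reporter under UAS control in GeneBLAzer FXR HEK 293T cells (5000/well) measured with LiveBLAzer FRET substrate after 2 h at room temperature. Compound exposure lasted 16 h at 37C.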

[5] = qHTS assay to identify small molecule antagonists of the farnesoid-X-receptor (FXR) signaling pathway - cell viability counter screen (AID 743221; active means well fitted cell-killing curve with a large enough effect in the repeat runs, not every such curve was filed as active; further: nearly all actives have a fitted effect of over 50% in size; further: potency means the concentration at half of the fitted maximal effect)
Method in brief: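 After a 5 h settling period, FXR-bla HEK 293T cells receive compound and chenodeoxycholic acid (50 uM final) and incubate 16 h at 37 C; CellTiter-Glo luminescence, read after 30 min at room temperature, reports cell viability.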

[6] = target: Vitamin D3 receptor (Homo sapiens) (UniProt P11473); experiment: qHTS assay to identify small molecule agonists of the vitamin D receptor (VDR) signaling pathway (AID 743222; calls by dose curve)
Method in brief: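 Quantitative HTS agonist-mode screen: compounds in DMSO were pin-transferred onto VDR-bla cells and incubated 16 h at 37C, 5% CO2. Reporter activity was detected with LiveBLAzer B/G FRET substrate after 2 h at room temperature.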

[7] = target: Peroxisome proliferator-activated receptor delta (Homo sapiens) (UniProt Q03181); experiment: qHTS assay to identify small molecule antagonists of the peroxisome proliferator-activated receptor delta (PPARd) signaling pathway (AID 743215; active means well fitted inhibition curve with a large enough effect in the signal ratio in the repeat runs, not every such curve was filed as active; the % refers to the signal ratio;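 further: cells stimulated with agonist L165041 at 300 nM final during compound exposure; series mostly up to about 62 µM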)
Method in brief: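 Inhibition of L165041-driven (300 nM final) PPARd signaling is scored in HEK293H UAS-bla cells. Exposure lasts 17 h at 37 C; beta-lactamase activity is then read by FRET substrate fluorescence after 2 h at room temperature.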

[8] = target: Vitamin D3 receptor (Homo sapiens) (UniProt P11473); experiment: qHTS assay to identify small molecule antagonists of the vitamin D receptor (VDR) signaling pathway (AID 743223; active means well fitted inhibition curve with a large enough effect in the signal ratio in the repeat runs, not every such curve was filed as active; the % refers to the signal ratio)
Method in brief: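 Reporter line VDR-bla; stimulus 1alpha,25-(OH)2 vitamin D3, 3 nM final; compound co-addition, 16 h 37C/5% CO2; LiveBLAzer B/G substrate 2 h RT; fluorescence intensity.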

[9] = target: Bile acid receptor (Homo sapiens) (UniProt Q96RI1); experiment: qHTS assay to identify small molecule antagonists of the farnesoid-X-receptor (FXR) signaling pathway (AID 743217; active means well fitted inhibition curve with a large enough effect in the signal ratio in the repeat runs, not every such curve was filed as active; the % refers to the signal ratio; further: potency means the concentration at half of the fitted maximal effect)
Method in brief: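 Antagonist mode against 50 uM (final) chenodeoxycholic acid stimulation in FXR-bla HEK 293T cells, 16 h at 37 °C. Inhibition detected as reduced beta-lactamase activity via LiveBLAzer B/G FRET fluorescence after 2 h at room temperature.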

[10] = target: Peroxisome proliferator-activated receptor delta (Homo sapiens) (UniProt Q03181); experiment: qHTS assay to identify small molecule agonists of the peroxisome proliferator-activated receptor delta (PPARd) signaling pathway (AID 743212; calls by dose curve)
Method in brief: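 GeneBLAzer UAS-bla HEK293H cells carrying a PPARδ construct were exposed to compounds at 37 °C. Beta-lactamase activity was read by FRET fluorescence after 2 h at room temperature with LiveBLAzer B/G substrate.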
On the % scale 0 is the no-effect control and ±100 the full control effect.

Peroxisome proliferator-activated receptor delta (Homo sapiens), sequence (Q03181 whole entry, looked up): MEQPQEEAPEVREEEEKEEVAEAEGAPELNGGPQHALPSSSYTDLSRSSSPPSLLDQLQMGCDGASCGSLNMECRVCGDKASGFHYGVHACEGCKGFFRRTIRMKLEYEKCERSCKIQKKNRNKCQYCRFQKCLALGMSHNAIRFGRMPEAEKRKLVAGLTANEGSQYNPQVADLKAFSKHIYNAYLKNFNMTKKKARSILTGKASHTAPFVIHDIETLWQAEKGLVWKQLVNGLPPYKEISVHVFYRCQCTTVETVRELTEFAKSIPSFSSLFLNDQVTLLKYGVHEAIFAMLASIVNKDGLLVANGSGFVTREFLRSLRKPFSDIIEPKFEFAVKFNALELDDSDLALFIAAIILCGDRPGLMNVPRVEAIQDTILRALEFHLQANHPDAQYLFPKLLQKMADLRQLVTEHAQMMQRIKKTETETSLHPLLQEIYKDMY
Vitamin D3 receptor (Homo sapiens), sequence (P11473 whole entry, looked up): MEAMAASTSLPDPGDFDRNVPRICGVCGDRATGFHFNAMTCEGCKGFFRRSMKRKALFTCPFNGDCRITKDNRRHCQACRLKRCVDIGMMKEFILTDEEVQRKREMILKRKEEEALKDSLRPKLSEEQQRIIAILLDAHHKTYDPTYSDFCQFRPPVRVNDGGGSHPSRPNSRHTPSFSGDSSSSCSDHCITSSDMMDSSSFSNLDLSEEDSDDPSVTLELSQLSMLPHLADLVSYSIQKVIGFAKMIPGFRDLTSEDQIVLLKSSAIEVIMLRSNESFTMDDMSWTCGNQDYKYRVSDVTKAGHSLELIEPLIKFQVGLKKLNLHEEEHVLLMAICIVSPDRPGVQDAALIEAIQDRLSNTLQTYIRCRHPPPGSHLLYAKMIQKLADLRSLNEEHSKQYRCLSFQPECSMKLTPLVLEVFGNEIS
Bile acid receptor (Homo sapiens), sequence (Q96RI1 whole entry, looked up): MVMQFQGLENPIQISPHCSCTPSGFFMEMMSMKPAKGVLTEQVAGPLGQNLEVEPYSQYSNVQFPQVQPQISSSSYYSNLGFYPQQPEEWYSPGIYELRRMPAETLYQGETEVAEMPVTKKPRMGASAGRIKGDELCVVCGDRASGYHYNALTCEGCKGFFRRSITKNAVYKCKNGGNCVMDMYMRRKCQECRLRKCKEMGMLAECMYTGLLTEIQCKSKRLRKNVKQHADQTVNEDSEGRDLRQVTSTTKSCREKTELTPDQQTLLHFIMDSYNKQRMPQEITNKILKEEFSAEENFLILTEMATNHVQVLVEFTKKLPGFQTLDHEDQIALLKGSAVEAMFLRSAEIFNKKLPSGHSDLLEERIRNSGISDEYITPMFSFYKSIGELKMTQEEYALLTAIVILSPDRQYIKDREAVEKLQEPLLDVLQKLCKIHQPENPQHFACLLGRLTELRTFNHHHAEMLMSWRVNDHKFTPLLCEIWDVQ

Nc1cc(Cl)c(O)c(Cl)c1
inactive: Potency [1] | Potency [2] | Potency [3]

COc1ccc2cc1Oc1ccc(cc1)C[C@H]1c3c(cc4c(c3Oc3cc5c(cc3OC)CCN(C)[C@@H]5C2)OCO4)CCN1C
active: Potency [1] 29.8 µM | Potency [2] 13.3 µM | Potency [3] 18.8 µM | Potency [5] 29.8 µM
inactive: Potency [4] | Potency [6]

CC(C)(c1cc(Br)c(OCC(Br)CBr)c(Br)c1)c1cc(Br)c(OCC(Br)CBr)c(Br)c1 (configuration not stated)
inactive: Potency [1] | Potency [2] | Potency [7] | Potency [3] | Potency [6] | Potency [8]

O=C1NC(=O)[C@@H]2CC=CC[C@H]12
active: Potency [3] 21.9 µM
inactive: Potency [1] | Potency [2] | Potency [9] | Potency [4] | Potency [5] | Potency [6] | Potency [8]

c1ccc(SSc2ccccc2)cc1
inactive: Potency [1] | Potency [2] | Potency [7] | Potency [5] | Potency [6]

O=C(O)CN(CCN(CC(=O)O)CC(=O)O)CC(=O)O
inactive: activity change, negative = cytotoxicity [1] 0.566% [at 2.7 µM] | viability change, negative = cytotoxic [2] 5.49% [at 2.83 µM] | viability change, negative = cytotoxic [3] -17.2% [at 2.7 µM] | activity change, negative = cytotoxicity [5] -12.7% [at 2.69 µM]

Cc1nc(-c2ccc(Cl)cc2)oc1COC(C)(C)C(=O)O
inactive: Potency [1] | Potency [2] | Potency [9] | Potency [3] | Potency [4] | Potency [5] | Potency [6] | Potency [8]

CCCC1CCC(=O)CC1
inactive: Potency [1] | Potency [2]

COc1ccc2c(c1)c(CC(=O)OC/C=C(\C)CC/C=C(\C)CCC=C(C)C)c(C)n2C(=O)c1ccc(Cl)cc1
inactive: Potency [1] | Potency [2] | Potency [3] | Potency [4] | Potency [5] | Potency [8]

Nc1nc(-c2ccccc2)cs1
inactive: Potency [1] | Potency [2] | Potency [9] | Potency [3] | Potency [4] | Potency [5] | Potency [6] | Potency [8]

CC(C(=O)O)c1ccc2c(c1)[nH]c1ccc(Cl)cc12 (configuration not stated)
inactive: Potency [1] | Potency [2] | Potency [3] | Potency [4] | Potency [8]

Cc1cc(=O)oc2cc(O)cc(O)c12
inactive: Potency [1] | Potency [2] | Potency [9] | Potency [3] | Potency [5]

CC(C)=CCC1=C(O)c2ccccc2C(=O)C1=O
inactive: Potency [1] | Potency [10] | Potency [3] | Potency [6] | Potency [8]

CN(C)c1ccc(C(=C2C=CC(=[N+](C)C)C=C2)c2ccc(N(C)C)cc2)cc1
active: Potency [1] 6.88 µM and 7.76 µM and 8.41 µM | Potency [2] 17.3 µM and 17.4 µM and 6.68 µM | Potency [9] 16.8 µM | Potency [3] 10.9 µM and 19.5 µM and 10.6 µM | Potency [5] 21.8 µM and 27.5 µM and 13.3 µM
inactive: Potency [4] | Potency [6]

Cc1ccc(N/N=c2\c(=O)cc/c(=N\Nc3ccc(S(=O)(=O)O)cc3)c2=O)c(C)c1
inactive: Potency [1] | Potency [2] | Potency [9] | Potency [3] | Potency [4] | Potency [5]

CCCCCC/C=C\CCCCCCCC(=O)O
inactive: Potency [1] | Potency [2] | Potency [7] | Potency [9] | Potency [3] | Potency [4] | Potency [5] | Potency [6] | Potency [8]

CCn1c2ccccc2c2cc([N+](=O)[O-])ccc21
inactive: Potency [1] | Potency [2] | Potency [9] | Potency [3]
